# Screening data (PubChem BioAssay)
# Shown are actives, neighbours in structure and some others; about 3% of the full set was active somewhere.
# C8 TRAIL sens = caspase-8 TRAIL sensitization | 360,000 tested, 1% active | inhibition (viability loss, TRAIL sensitization), % at 10 µM | NB7+C8 cells + TRAIL, ATPlite viability luminescence | AID 624354;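 active = compounds causing at least 50% loss of cell viability in the single-dose screen, relative to plate controls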
# SENP8 block-1 = SENP8 (human) protease inhibition | Q96LD8 | recombinant SENP8, Nedd8 substrate fluorescence | inhibition, % at 20 µM | 360,000 tested, 0.64% active | AID 602440; in the data active = inhibition mostly above about 40%, no sharp cut-off; inactive = mostly below about 27%
# Target sequence (Q96LD8 whole entry, looked up): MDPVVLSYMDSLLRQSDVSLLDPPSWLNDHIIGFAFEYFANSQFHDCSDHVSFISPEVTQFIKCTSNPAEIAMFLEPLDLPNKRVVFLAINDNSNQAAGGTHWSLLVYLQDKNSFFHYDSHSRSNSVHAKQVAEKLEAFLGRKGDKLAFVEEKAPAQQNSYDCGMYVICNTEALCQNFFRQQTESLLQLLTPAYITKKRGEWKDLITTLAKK
# PPC-1+TRAIL kill = compounds killing PPC-1 cancer cells with TRAIL present (potentiator screen, no TRAIL-free arm); cell killing (% activity), % at 4 µM or 5 µM; PPC-1 cells + TRAIL, ATPLite viability luminescence; 220,000 tested, 0.41% active;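 active = cell killing above 50% in the first pass at 4 µM, then a duplicate retest at 5 µM averaging 50% or more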;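 also: plate controls were cells with TRAIL plus DMSO for no effect and medium-only wells lacking cells for full effect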
# SENP6 block = SENP6 protease inhibition. Q9GZR1. Recombinant SENP6 catalytic domain, aminoluciferin luminescence. AID 2599. inhibition, % at 10 µM. 330,000 tested, 1.8% active;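 active = inhibition above about 50% at the single tested dose, limit read from the data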;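 also: plate controls were DMSO wells with enzyme for no effect and DMSO wells lacking enzyme for full effect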
# SENP7 block = blocks the human protease SENP7. 330,000 tested, 1.5% active. AID 434973. inhibition, % at 5 µM. recombinant SENP7, Z-RLRGG-aminoluciferin luminescence, 40 min;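 active = inhibition above about 50% at the single test dose, limit read from the data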;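 also: plate controls were DMSO with enzyme for no effect and no enzyme buffer wells for full effect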
# SENP8 block-2 = SENP8 protease inhibition | Q96LD8 | purified SENP8, Z-RLRGG-aminoluciferin cleavage, luminescence | inhibition, % at 10 µM | 330,000 tested, 1.2% active | AID 2540; in the data active = inhibition above about 50%
# PPC-1 tox = kills PPC-1 cells | shares compounds with PPC-1+TRAIL kill | PPC-1 viability, ATPlite luminescence, overnight | cytotoxicity, % at 5 µM | 1,200 tested, 50% active;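 active = reconfirmed compounds whose average cytotoxicity reaches 50% or more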;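 also: 0% = DMSO-treated cells and 100% = wells holding medium but no cells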
# Starred values were filed as active, the others as inactive; / = no result shown.
SMILES,C8 TRAIL sens,SENP8 block-1,PPC-1+TRAIL kill,SENP6 block,SENP7 block,SENP8 block-2,PPC-1 tox
Cc1ccc(/C=C/C(=O)C2C(=O)c3ccccc3C2=O)cc1,85*,13,95*,-18,7,-10,94*
O=C(CN1C(=O)c2ccccc2S1(=O)=O)c1ccc2c(c1)OCCO2,85*,5,84*,-28,3,9,82*
COc1ccc(CCNC(=O)CC(Cc2ccc(C)cc2)C(=O)O)cc1OC (centres undefined),-15,4,/,2,6,0,/
C=C1C(=O)O[C@@H]2C[C@@H](C)[C@@H]3C=CC(=O)[C@@]3(C)[C@@H](OC(C)=O)[C@H]12,/,/,62*,4,-8,13,52*
CCOc1ccc(C2C(C#N)=C(N)SC(N)=C2C#N)cc1OC,/,/,8,2,7,4,/
O=[N+]([O-])c1cc(Cl)c2cccnc2c1O,-1,30,16,1,6,0,/
CCOC(=O)c1[nH]cnc1C(=O)N1CCC(C)CC1,-15,18,/,-10,0,5,/
O=C(O)c1ccc2c(c1)C(=O)N(c1cccc(-c3nc4ccccc4s3)c1)C2=O,49,3,39,0,-5,-6,37
COc1ccc(/C=N/Nc2nc(=O)[nH]nc2C)cc1[N+](=O)[O-],5,23,7,23,16,-11,/
CC(NC(=O)CN1C(=O)NC2(CCCCC2)C1=O)c1ccc(S(N)(=O)=O)cc1 (centres undefined),-3,1,/,/,/,/,/
C[C@H]1CC[C@H]2C(=O)N3[C@H](c4ccccc4Br)[C@@H](C)CC[C@H]3C(=O)N2[C@@H]1c1ccccc1Br,/,/,-5,7,5,4,/
CCC(=O)N(CCC(Cc1ccccc1)c1ccco1)Cc1ccco1 (centres undefined),8,-25,13,2,1,-13,/
COCCSc1ccccc1C(=O)NCc1ccc(S(N)(=O)=O)cc1,4,28,6,6,-3,-8,7
CCCc1ccc(OC(=O)c2cccs2)cc1,-27,16,-4,32,42,-4,/
COc1ccc(NC(=O)c2cc3cc(OC)ccc3oc2=N)cc1,12,6,17,-16,-1,-6,/
Nc1nc(Nc2ccc(Cl)cc2)nc(NCCO)c1[N+](=O)[O-],-2,24,23,-29,0,-4,/
O=C(CSc1nnc(-c2ccccc2)o1)Nc1ccccc1F,59*,6,45,1,-2,-8,51*
C[C@H](CO)N1C[C@H](C)[C@@H](CN(C)C(=O)Nc2ccc3c(c2)OCO3)Oc2ccc(NS(=O)(=O)c3ccc(F)cc3)cc2C1=O,-26,22,/,-2,9,4,/
Cc1[nH]n(-c2ccccc2)c(=O)c1C(C[N+](=O)[O-])c1ccc(Br)cc1 (centres undefined),4,88*,6,35,41,25,0
O=C(Nc1ccccc1C(=O)N/N=C/c1ccncc1)c1ccccc1,89*,-29,80*,-9,13,-7,82*
O=C(Nc1ccc(S(=O)(=O)NC2=NCCCCC2)cc1)c1ccc(C(F)(F)F)cc1,7,28,36,-9,-9,-4,/
COc1ccc2c(c1OC)CN(C)CCc1cc3c(cc1C(O)C2)OCO3 (centres undefined),10,19,10,-1,4,-3,/
O=C(CNC(=O)c1ccc(N2CCCC2=O)cc1)Nc1ccc(F)c(F)c1F,-19,1,/,29,4,11,/
Cc1cc(/C=C2/C(=N)N3C(=NC2=O)SN=C3S(C)(=O)=O)c(C)n1-c1ccccc1F,85*,-235,68*,15,-2,-9,70*
CCCCN(C)c1c(C)nc2ccc(C(=O)NCCCn3ccnc3)cn12,-11,2,/,/,/,/,/
CCOC=C1C(=O)N(C(C)=O)c2cc(OC)c(OC)cc21,10,-14,/,/,/,/,/
COc1ccc(NC(=O)O/N=C/c2c(C)nn(C(C)(C)C)c2C)cc1,27,9,72*,2,1,-3,74*
COc1cccc(C(=O)Nc2ccccc2F)c1,8,11,8,19,20,4,/
Cc1cc2c(cc1S(=O)(=O)Nc1cccc(C)c1C)n(C)c(=O)c(=O)n2C,-2,-99,/,-13,15,-10,/
